Records with an inconclusive call do not appear. The source made the active and inactive calls. The calls were made as follows: active = hit-call score of the fitted dose curve at least 0.9, where 1 is the maximum; inconclusive = response in the unintended direction; inactive = score below 0.9.
Columns and labels:
[1] = tested on: Sodium/Iodide Symporter (NIS), SLC5A5 (gene 6528); assay: CPHEA_Stoker_NIS_Inhibition_RAIU: CPHEA's Radioactive Iodide Uptake (RAIU) Assay for Sodium/Iodide Symporter (NIS) Inhibition, Stoker and Laws Labs (AID 2283841)
In short: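 Iodide uptake read as CPM of intracellular 125I (final 329 pM) after 2 h room-temperature exposure in HEPES-buffered HBSS, pH 7.4. Human NIS-expressing HEK293T cells; six concentrations 0.001–100 uM, 0.5% DMSO, normalised to DMSO wells.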

[2] = target: human Thyroid hormone Receptor alpha (TRa), THRA (gene 7067) (UniProt P10827); assay: ATG_hTRa_XSP2: Attagene TRANS-FACTORIAL Multi-Species (XSP2) HepG2 Assay for human Thyroid hormone Receptor alpha (TRa) (AID 2283838)
In short: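 Reporter transcripts were read by RT-PCR with fluorescent primer extension, HpaI digestion and capillary electrophoresis. These came from HepG2 cells carrying multiplexed TRa-Gal4 TRANS constructs, harvested 24 hours after dosing. The medium also held 6-alpha-fluorotestosterone (3 nM) and norgestrel (1.5 nM), and increases were fitted against DMSO.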

[3] = target: frog Thyroid hormone Receptor alpha (TRa), thra-a (gene 397942) (UniProt P15204); assay: ATG_frTRa_XSP2: Attagene TRANS-FACTORIAL Multi-Species (XSP2) HepG2 Assay for frog Thyroid hormone Receptor alpha (TRa) (AID 2283839)
In short: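 Read-out: fluorescent reporter-transcript fragments resolved by capillary electrophoresis after RT-PCR and HpaI cut. Human HepG2 liver cells carry a transfected frog TRα-Gal4 chimera driving a UAS reporter; 24 h exposure, DMSO baseline, positive-direction fit.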

[4] = target: human Thyroid hormone Receptor beta (TRb), THRB (gene 7068) (UniProt P10828); assay: ATG_hTRb_XSP2: Attagene TRANS-FACTORIAL Multi-Species (XSP2) HepG2 Assay for human Thyroid hormone Receptor beta (TRb) (AID 2283840);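 also: actives raise reporter mRNA so potency reflects agonist-like gain of signal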
In short: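 Read-out: reporter mRNA induction (RT-PCR, 6-FAM labeling, capillary electrophoresis), gain-of-signal relative to DMSO baseline. Transiently transfected HepG2 TRANS multiplex (NR-Gal4 chimeras, GAL4-UAS reporters), 24 h chemical exposure; medium contained 3 nM 6-alpha-fluorotestosterone plus 1.5 nM norgestrel.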

PGR (gene 5241) [5] = target: PGR (gene 5241) (UniProt P06401); assay: TOX21_PR_BLA_Followup_Antagonist_ratio: Tox21 HEK293 Progesterone Receptor (PR) Antagonism Beta-lactamase Follow-Up Assay, Ratio (AID 2283934);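 also: PR-UAS-bla HEK293T cells stimulated with 1 nM R5020 agonist for 16 hr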
In short: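 Readout is the blue/green (ch2/ch1) substrate cleavage ratio after 2 hours at room temperature, following 16 hr co-treatment of PR-bla HEK293T cells with compound and 1nM promegestone. Multiplexed CellTiter-Glo viability flags cytotoxicity; DMSO baseline.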

[6] = TOX21_PR_BLA_Followup_Agonist_viability: Viability Assessment in the Tox21 HEK293 Progesterone Receptor (PR) Agonism Beta-lactamase Follow-Up Assay (AID 2283935);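 also: signal loss means lower viability so actives are cytotoxic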
In short: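 Run multiplexed with the beta-lactamase FRET read, this endpoint measures ATP by CellTiter-Glo luminescence (30 min, room temperature). PR-UAS-bla HEK293T cells received compound 6 hr after plating and were then incubated 16 hr at 37C in 2% stripped serum.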

[7] = TOX21_PR_BLA_Followup_Antagonist_viability: Viability Assessment in the Tox21 HEK293 Progesterone Receptor (PR) Antagonism Beta-lactamase Follow-Up Assay (AID 2283936);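 also: cells exposed to compound with R5020 agonist for 16 h; hits lower the luminescence signal meaning cytotoxicity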
In short: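 PR-UAS-bla HEK293T cells in medium with 2% charcoal-stripped FBS were treated with compounds plus R5020 for 16 hr at 37C. After the beta-lactamase read, CellTiter-Glo was added to the same wells and luminescence read after 30 min at room temperature.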

PGR (gene 5241) [8] = target: PGR (gene 5241) (UniProt P06401); assay: TOX21_PR_LUC_Followup_Antagonist: Tox21 HEK293 Progesterone Receptor (PR) Antagonism Luciferase Follow-Up Assay (AID 2283938);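 also: curve fitted upward as signal gain over DMSO baseline despite antagonist label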
In short: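 Luminescence from ONE-Glo reagent, measured after 30 min at room temperature, served as readout. Cells (HEK293 carrying PR-A-luc) had been treated 16 h at 37C with DMSO-dissolved compounds. Activity was fitted against DMSO controls.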

[9] = TOX21_PR_LUC_Followup_Agonist_viability: Viability Assessment in the Tox21 HEK293 Progesterone Receptor (PR) Agonism Luciferase Follow-Up Assay (AID 2283941);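 also: loss of signal means cytotoxicity so actives lower viability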
In short: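 Cytotoxicity counter-readout in the PR-A luciferase reporter line HEK293, with 16 h compound exposure at 37C after cells were cultured in charcoal-stripped serum. Cellular ATP quantified by CellTiter-Glo luminescence.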

frog Thyroid hormone Receptor alpha (TRa), thra-a (gene 397942), sequence (P15204 whole entry, looked up, the tested form may be a part): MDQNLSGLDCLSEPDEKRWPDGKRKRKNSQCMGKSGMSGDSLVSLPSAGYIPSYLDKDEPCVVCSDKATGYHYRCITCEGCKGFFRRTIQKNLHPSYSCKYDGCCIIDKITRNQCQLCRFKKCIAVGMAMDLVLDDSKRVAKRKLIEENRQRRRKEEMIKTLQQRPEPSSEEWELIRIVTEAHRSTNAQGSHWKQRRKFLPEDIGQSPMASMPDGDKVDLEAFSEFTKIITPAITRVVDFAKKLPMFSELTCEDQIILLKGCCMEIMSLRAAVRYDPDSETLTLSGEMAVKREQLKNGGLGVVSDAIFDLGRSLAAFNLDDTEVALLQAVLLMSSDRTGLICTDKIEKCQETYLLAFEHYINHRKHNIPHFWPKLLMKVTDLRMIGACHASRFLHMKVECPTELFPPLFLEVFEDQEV
human Thyroid hormone Receptor beta (TRb), THRB (gene 7068), sequence (P10828 whole entry, looked up, the tested form may be a part): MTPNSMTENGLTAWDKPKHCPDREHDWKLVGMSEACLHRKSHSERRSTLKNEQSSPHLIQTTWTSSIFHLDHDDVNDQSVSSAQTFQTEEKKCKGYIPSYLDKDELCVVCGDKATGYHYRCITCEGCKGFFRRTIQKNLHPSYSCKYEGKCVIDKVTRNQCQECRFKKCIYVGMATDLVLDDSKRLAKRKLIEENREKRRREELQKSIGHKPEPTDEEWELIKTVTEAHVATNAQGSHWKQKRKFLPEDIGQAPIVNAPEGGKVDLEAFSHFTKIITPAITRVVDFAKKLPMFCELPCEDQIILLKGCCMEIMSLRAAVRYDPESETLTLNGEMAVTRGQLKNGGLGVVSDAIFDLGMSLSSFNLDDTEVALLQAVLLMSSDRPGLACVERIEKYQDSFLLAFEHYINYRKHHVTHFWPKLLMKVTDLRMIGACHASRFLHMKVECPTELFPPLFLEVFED
human Thyroid hormone Receptor alpha (TRa), THRA (gene 7067), sequence (P10827 whole entry, looked up, the tested form may be a part): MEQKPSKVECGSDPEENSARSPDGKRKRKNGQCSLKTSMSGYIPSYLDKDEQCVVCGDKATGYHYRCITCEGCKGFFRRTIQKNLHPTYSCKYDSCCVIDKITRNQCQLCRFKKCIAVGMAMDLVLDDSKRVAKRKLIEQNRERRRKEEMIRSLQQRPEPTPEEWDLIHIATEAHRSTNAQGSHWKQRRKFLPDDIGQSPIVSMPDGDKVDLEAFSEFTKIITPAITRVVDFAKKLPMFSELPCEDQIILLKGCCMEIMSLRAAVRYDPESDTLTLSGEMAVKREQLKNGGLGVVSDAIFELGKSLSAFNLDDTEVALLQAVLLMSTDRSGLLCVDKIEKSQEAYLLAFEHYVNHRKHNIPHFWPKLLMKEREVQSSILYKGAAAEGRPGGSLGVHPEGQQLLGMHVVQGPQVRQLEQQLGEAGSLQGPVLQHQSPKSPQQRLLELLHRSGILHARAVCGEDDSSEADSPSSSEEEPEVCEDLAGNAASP
PGR (gene 5241), sequence (P06401 whole entry, looked up): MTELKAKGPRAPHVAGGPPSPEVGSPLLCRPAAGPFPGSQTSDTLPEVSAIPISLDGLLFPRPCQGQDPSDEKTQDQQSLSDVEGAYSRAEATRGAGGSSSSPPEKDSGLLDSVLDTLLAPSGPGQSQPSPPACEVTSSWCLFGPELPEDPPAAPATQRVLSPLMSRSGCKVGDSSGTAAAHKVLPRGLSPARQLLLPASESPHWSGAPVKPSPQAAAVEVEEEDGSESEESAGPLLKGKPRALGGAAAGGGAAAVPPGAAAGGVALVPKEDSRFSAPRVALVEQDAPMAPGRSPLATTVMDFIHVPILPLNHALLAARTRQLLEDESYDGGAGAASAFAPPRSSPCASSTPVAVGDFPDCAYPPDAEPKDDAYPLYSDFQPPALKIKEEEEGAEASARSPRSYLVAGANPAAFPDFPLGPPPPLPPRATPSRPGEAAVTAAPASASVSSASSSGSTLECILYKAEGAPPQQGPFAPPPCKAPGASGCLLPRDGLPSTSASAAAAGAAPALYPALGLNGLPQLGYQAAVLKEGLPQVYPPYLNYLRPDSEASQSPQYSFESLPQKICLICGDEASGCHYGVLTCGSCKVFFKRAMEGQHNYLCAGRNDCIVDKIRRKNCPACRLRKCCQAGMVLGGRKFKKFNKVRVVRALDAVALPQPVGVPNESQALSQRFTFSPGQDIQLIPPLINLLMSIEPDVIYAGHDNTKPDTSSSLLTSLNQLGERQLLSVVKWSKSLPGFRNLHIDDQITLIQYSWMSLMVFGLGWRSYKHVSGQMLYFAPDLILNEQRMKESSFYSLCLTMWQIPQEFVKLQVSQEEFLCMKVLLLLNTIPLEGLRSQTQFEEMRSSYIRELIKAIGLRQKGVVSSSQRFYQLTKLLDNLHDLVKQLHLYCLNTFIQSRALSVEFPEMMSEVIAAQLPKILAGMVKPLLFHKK

For `CCOC(=O)C(C)OC(=O)c1cc(Oc2ccc(C(F)(F)F)cc2Cl)ccc1[N+](=O)[O-]` (stereo unspecified), the outcome [1] was “inactive”.
In the case of `OC(c1ccc(Cl)cc1)(c1ccc(Cl)cc1)C(Cl)(Cl)Cl`, the AC50 [1] is reported as 30.2 µM (active).
For `CCCCC(O)(Cn1cncn1)c1ccc(Cl)cc1Cl` (stereo unspecified), the outcome [1] was “inactive”.
In the case of `COP(=S)(OC)Oc1ccc([N+](=O)[O-])c(C)c1`, the outcome [2] is reported as “inactive”, the outcome [3] is reported as “inactive” and the outcome [4] is reported as “inactive”. For the same compound, the outcome [1] was “inactive”.
In the case of `C=CCOC(=O)C(C)(C)OC(=O)c1cc(-n2c(=O)cc(C(F)(F)F)n(C)c2=O)ccc1Cl`, the outcome [1] is reported as “inactive”.
In the case of `Cc1ccc(N=CN(C)C=Nc2ccc(C)cc2C)c(C)c1`, the outcome [1] is reported as “inactive”.
In the case of `CCOc1nc(F)cc2nc(S(=O)(=O)Nc3c(Cl)cccc3Cl)nn12`, the outcome [1] is reported as “inactive”.
In the case of `CCN(CC)c1nc(C)cc(OP(=S)(OC)OC)n1`, the outcome [1] is reported as “inactive”.
In the case of `CC(C)Oc1cccc(NC(=O)c2ccccc2C(F)(F)F)c1`, the outcome [1] is reported as “inactive”.
With `Clc1cccc(C(Cl)(Cl)Cl)n1` the outcome [1] was “inactive”.
For `O=C1C2CC=CCC2C(=O)N1SC(Cl)(Cl)Cl` (stereo unspecified), the AC50 [1] was 36 µM (active).
For `COP(=S)(OC)SCn1nnc2ccccc2c1=O`, the outcome [2] was “inactive”, the outcome [3] was “inactive” and the outcome [4] was “inactive”. For the same compound, the outcome [1] was “inactive”.
In the case of `CC(C)=CC1C(C(=O)OCc2coc(Cc3ccccc3)c2)C1(C)C` (stereo unspecified), the outcome [1] is reported as “inactive”.
For `CCN(CC)C(=O)C(C)Oc1cccc2ccccc12` (stereo unspecified), the outcome [2] was “inactive”, the outcome [3] was “inactive” and the outcome [4] was “inactive”. For the same compound, the outcome [1] was “inactive”, the AC50 (PGR (gene 5241) [5]) was 28.4 µM (active) and the outcome [6] was “inactive”. The outcome [7] was “inactive”, the outcome (PGR (gene 5241) [8]) was “inactive” and the outcome [9] was “inactive”.
For `CC1(C)C(C(=O)OC(C#N)c2cccc(Oc3ccccc3)c2)C1(C)C` (stereo unspecified), the outcome [1] was “inactive”.
In the case of `CC(C)N1C(=O)N(c2ccccc2)CSC1=NC(C)(C)C`, the AC50 [1] is reported as 27.8 µM (active).
With `Nc1c(Cl)c(Cl)nc(C(=O)O)c1Cl` the outcome [1] was “inactive”.
